Screening results: PubChem BioAssay, National Center for Advancing Translational Sciences (NCATS)
POLI inh – inhibitors of human DNA polymerase iota. Pol iota fluorescent replication assay, 10 min. Potency, µM (highest dose often 115 µM), inactives show top-dose activity, negative = inhibition, actives largely listed as inhibitors. 390,000 compounds, 1% hits. AID 588590; also: potency is read from the fitted curve at half-maximal effect
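Fluorescent replication assay read twice, at 0 min and 10 min after adding 50 nM (final) substrate. Enzyme (10 nM) and compounds were first incubated 15 min at room temperature; enzyme-free buffer wells were negative controls.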
APE1 inh – blocks human APE1 abasic DNA cleavage; P27695; recombinant APE1, TAMRA/BHQ-2 abasic DNA cleavage fluorescence; Potency, µM (titrated, usually from 65.8 µM), for inactives: top-dose activity change, negative = inhibition, most hits filed as inhibitors; 350,000 compounds, 0.35% hits; AID 2517;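 also: potency is read from the fitted curve at half-maximal effect; plate controls were vehicle for no effect and reference inhibitor for full effect; nearly all actives have a fitted effect of over 55% in size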
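Quantitative HTS: incision of a TAMRA/BHQ-2 double-stranded substrate bearing a tetrahydrofuran abasic site by 0.75 nM APE1 raises fluorescence. Substrate 50 nM final, added after 15 min compound preincubation at room temperature; progress as third-minus-first kinetic read difference.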
L3MBTL1 inh – L3MBTL1 (human) inhibition. Q9Y468. AlphaScreen L3MBTL1–H3K9me1 peptide binding. Potency, µM (top dose mostly 57.1 µM), for inactives: top-dose activity, negative = inhibition, actives largely listed as inhibitors. 230,000 compounds, 0.66% hits. AID 485360; also: potency is read from the fitted curve at half-maximal effect; % is scaled to controls: 0 for no effect and ±100 for the full control effect; nearly all actives have a fitted effect of over 60% in size
Target sequence (Q9Y468 whole entry, looked up): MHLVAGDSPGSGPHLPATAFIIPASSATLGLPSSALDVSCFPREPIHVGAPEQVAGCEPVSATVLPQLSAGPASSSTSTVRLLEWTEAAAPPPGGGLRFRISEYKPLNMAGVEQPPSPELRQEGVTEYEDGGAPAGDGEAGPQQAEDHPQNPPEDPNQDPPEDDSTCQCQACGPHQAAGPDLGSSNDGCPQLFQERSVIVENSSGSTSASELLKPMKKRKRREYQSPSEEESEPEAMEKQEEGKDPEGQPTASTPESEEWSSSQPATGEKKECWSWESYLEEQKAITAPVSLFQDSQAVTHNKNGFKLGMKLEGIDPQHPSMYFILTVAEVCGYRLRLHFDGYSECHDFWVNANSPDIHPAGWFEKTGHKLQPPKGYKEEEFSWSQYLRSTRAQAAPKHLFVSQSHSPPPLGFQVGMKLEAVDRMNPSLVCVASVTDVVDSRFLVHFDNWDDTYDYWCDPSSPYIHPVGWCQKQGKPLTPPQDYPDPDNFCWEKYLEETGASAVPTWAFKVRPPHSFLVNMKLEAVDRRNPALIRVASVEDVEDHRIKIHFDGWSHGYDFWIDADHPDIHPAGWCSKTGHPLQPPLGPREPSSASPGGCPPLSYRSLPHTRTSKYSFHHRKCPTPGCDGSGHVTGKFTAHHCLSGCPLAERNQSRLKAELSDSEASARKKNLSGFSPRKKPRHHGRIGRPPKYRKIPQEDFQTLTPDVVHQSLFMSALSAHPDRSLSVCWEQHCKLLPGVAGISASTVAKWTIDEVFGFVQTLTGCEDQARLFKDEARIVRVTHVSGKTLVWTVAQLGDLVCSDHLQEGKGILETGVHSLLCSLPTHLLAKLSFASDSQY
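First, the protein-peptide complex forms for 30 min at room temperature (L3MBTL1 50 nM, biotinylated H3K9me1 peptide 75 nM). Next, compounds are pin-transferred and incubated 30 min. Finally, AlphaScreen beads are added and read after 30 min.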
Pol kappa inh-1 – blocks human DNA polymerase kappa activity. Potency, µM (titrated, usually from 107 µM), for inactives: at the highest dose activity, negative = inhibition, most hits filed as inhibitors. 400,000 compounds, 0.53% hits. purified Pol kappa, fluorescent DNA synthesis assay, 10 min. Q9UBT6. AID 588579; also: potency is read from the fitted curve at half-maximal effect; % is scaled to controls: 0 for no effect and ±100 for the full control effect
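Kinetic fluorescence screen: compound preincubated 15 min RT with 10 nM enzyme; 50 nM substrate (final) initiates; reads at 0/10 min.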
Pol eta inh-1 – DNA polymerase eta (human) inhibition. Q9Y253. recombinant Pol eta, fluorescent DNA replication assay. Potency, µM (top dose mostly 114 µM), for the others: top-dose activity change, negative = inhibition, most hits filed as inhibitors. 390,000 compounds, 1.2% hits; also: potency is read from the fitted curve at half-maximal effect; % is scaled to controls: 0 for no effect and ±100 for the full control effect
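Pol eta at 10 nM preincubated with compounds 15 min at room temperature; reaction started with fluorescent substrate (50 nM final) and read kinetically at 0 and 10 min.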
POLB inh – DNA polymerase beta (human) inhibition; P06746; Pol beta primer extension/strand displacement, fluorescence kinetic; Potency, µM (series often up to 114 µM), for the others: at the top dose activity change, negative = inhibition, usual class: inhibitors; 340,000 compounds, 1.3% hits; also: potency is read from the fitted curve at half-maximal effect; % is scaled to controls: 0 for no effect and ±100 for the full control effect
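Values derive from four-parameter Hill fits of normalized kinetic data: reads at 0 and 10 min following addition of 50 nM substrate to 10 nM Pol beta preincubated 15 min with compound.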
PGK validate – TbPGK inhibition, hit validation | TbPGK coupled GAPDH assay, Kinase-Glo luminescence | shares compounds with Pol kappa inh-1 | 500 compounds, 79% hits | Potency, µM (doses to about 57.5 µM), for inactives: at the top dose activity change, negative = inhibition, hits mostly inhibitors; also: potency is read from the fitted curve at half-maximal effect; % is scaled to controls: 0 for no effect and ±100 for the full control effect; nearly all actives have a fitted effect of over 65% in size
POLI cherry-pick – Confirm cherry-picked inhibitors of human polymerase iota; Pol iota primer extension, TAMRA/BHQ fluorescence; Potency, µM, actives largely listed as inhibitors; shares compounds with Pol kappa inh-1; 1,500 compounds, 77% hits; also: potency is read from the fitted curve at half-maximal effect
GALK confirm – galactokinase (human) inhibition, confirmation; shares compounds with Pol eta inh-1; purified GALK, Kinase-Glo ATP depletion luminescence; Potency, µM (top dose mostly 115 µM), without a hit: top-dose activity, negative = inhibition, most hits filed as inhibitors; 150 compounds, 70% hits
GALK redox cs – counter-screen for GALK inhibitors: redox cycling H2O2 generation; shares compounds with Pol eta inh-1; 150 compounds, 40% hits; Potency, µM (doses to about 115 µM), without a hit: at the top dose activity change, negative = H2O2 signal, actives largely listed as inhibitors; Phenol red-HRP H2O2 redox cycling, absorbance 600 nm
HEK293 tox – HEK-293 cytotoxicity, GALK inhibitor secondary; shares compounds with Pol eta inh-1; HEK-293 viability, ATP luminescence (CellTiter-Glo), 24/48 h; Potency, µM (highest dose often 46.1 µM), for inactives: at the highest dose activity change, negative = cytotoxicity, most hits filed as inhibitors; 170 compounds, 10% hits; also: potency is read from the fitted curve at half-maximal effect; % is scaled to controls: 0 for no effect and ±100 for the full control effect
Pol kappa inh-2 – confirmation of human DNA polymerase kappa inhibitors. shares compounds with Pol eta inh-1. Potency, µM, hits mostly inhibitors. purified Pol-kappa, fluorescent strand-displacement substrate. AID 720501. 920 compounds, 76% hits; also: potency is read from the fitted curve at half-maximal effect
Pol eta inh-2 – confirmation of human DNA polymerase eta inhibitors. Pol eta primer extension, TAMRA/BHQ fluorescence, 10 min. 2,600 compounds, 64% hits. shares compounds with Pol eta inh-1. AID 720502. Potency, µM, hits mostly inhibitors; also: potency is read from the fitted curve at half-maximal effect
Starred values were filed as active, the others as inactive; ? = inconclusive; / = not tested or not shown; [ ] = another dose, or the depositor's remark. The list is not random: actives were taken first. Their share in the collection is about 2.5%. Calls follow the shape of the dose curve; as a rule, active = well fitted curve in the direction sought with a large enough effect; inconclusive = small, poorly fitted or top-dose-only effect, or another doubt; inactive = no such curve, though single readings can be large; an effect the other way counts as inactive or inconclusive.

SMILES | POLI inh | APE1 inh | L3MBTL1 inh | Pol kappa inh-1 | Pol eta inh-1 | POLB inh | POLI cherry-pick | Pol eta inh-2 | others
CNC(=O)CSc1nc2nn(-c3ccccc3)c(=O)c-2c2n1CCCCC2 | -14.5%[58.9 µM] | 0.3% | 8.5% | -0.1% | -6.8% | 36.3% | / | /
O=C(N/N=C/c1ccc(F)cc1)c1cc(-c2ccco2)nc2ccccc12 | 7.94µM* | 4.47µM* | 3.55µM* | 14.1µM* | 1.58µM* | 3.55µM* | 7.52* | 21.3* | PGK validate=8.19µM*;Pol kappa inh-2=10.6*
CCCCCCCCCCCCCCCCCCNc1ccn(C2OC(COP(=O)(O)OCC3OC(n4cc(F)c(=O)[nH]c4=O)CC3O)C(O)C2O)c(=O)n1 (stereo not drawn) | 17.8µM* | / | / | 44.7µM* | 14.1µM* | / | 42.3* | 42.6* | Pol kappa inh-2=26.7*
CCCc1cnc2c(c1SCC(=O)Nc1ccc([N+](=O)[O-])cc1)c(=O)n(C)c(=O)n2C | -6.6% | / | / | -8.3%[60.1 µM] | 0.6% | 0.9% | / | /
COc1cc(/C=C2\SC(=O)N(c3cccc(Cl)c3)C2=O)cc([N+](=O)[O-])c1O | 6.31µM* | 1.8% | -17.3% | ? | ? | 6.31µM* | 37.7* | ? | PGK validate=4.61µM*;Pol kappa inh-2=4.23*
N=C1/C(=C/c2ccc(-c3cccc(C(=O)O)c3)o2)C(=O)N=C2SC(CC(=O)N3CCOCC3)=NN12 | 3.55µM* | ? | / | ? | 3.55µM* | ? | 16.8* | 4.78*
O=C(/C=C/c1ccco1)c1cccnc1 | ? | 8.6% | / | ? | 14.1µM* | -25.4% | 67* | 30.1*
Cc1cc(C=O)c(C)n1-c1cc(C(=O)O)cc(C(=O)O)c1 | 25.1µM* | 16.9% | 5.01µM* | 50.1µM* | 3.98µM* | 7.94µM* | 16.8* | 5.36* | PGK validate=?
CC(=O)Oc1ccc2c(c1)CC[C@@H]1[C@@H]2CC[C@]2(C)[C@@H](O)CC[C@@H]12 | / | 12.9% | / | / | / | / | / | /
Cc1ccc(-n2nc3c(c2NC(=O)c2cc4ccccc4o2)CS(=O)(=O)C3)cc1 | -0.3% | 9.2% | / | -6.5% | -6.8% | -1.8% | / | /
N#CC1=C(N)Oc2n[nH]c(-c3ccccc3)c2C1c1cccnc1 (stereo not drawn) | ? | -5.9% | / | -1.9% | 7.8% | -16.6% | / | /
N#Cc1c(-c2ccccc2)nc(SCC(=O)N2c3ccccc3Sc3ccccc32)[nH]c1=O | ? | -8.6% | -18.6% | -13.9% | 39.8µM* | 25.1µM* | 84.4* | ? | GALK confirm=29.8µM*;GALK redox cs=-4.0%;HEK293 tox=1.1%
C[C@@H]1c2cccc(O)c2C(O)=C2C(=O)[C@@]3(O)C(O)=C(C(N)=O)C(=O)[C@@H](N(C)C)[C@@H]3[C@@H](O)[C@@H]21 | / | / | / | 1.7%[19.4 µM] | / | / | / | /
Cc1cc(=O)n(CC(=O)NC(C)c2ccccc2)c2c1c(C)nn2C (stereo not drawn) | -22.8% | / | / | ? | 39.8µM* | 31.6µM* | 67* | 84.9*
C#CCN1C(=O)S/C(=C\c2ccc(-c3ccc(C(=O)O)cc3C)o2)C1=O | 8.91µM* | ? | 5.01µM* | 17.8µM* | 7.08µM* | 15.8µM* | 15* | 8.49*
O=C1CCCC2=C1C1(CCCC1)N=C(Nc1nc3ccccc3o1)N2 | / | 4.2% | -2.4% | / | / | 0.6% | / | / | HEK293 tox=-0.6%
CCOc1ccc(C(=O)Nc2ccc(-c3nc4cc(C)ccc4o3)cc2)cc1 | -19.4% | / | / | -4.5%[60.1 µM] | -15.9% | 8.3% | / | /
N#CNC(=O)c1ccc(-n2cccc2/C=C2\NC(=O)N(CC(=O)Nc3ccc(F)cc3)C2=O)cc1 | / | / | / | / | / | / | 26.7* | 47.8*
Cc1ccc(CSc2nc3cccnc3n2Cc2ccc(C(=O)NCCc3cccs3)cc2)cc1 | ? | / | / | -1.8% | -16.4% | 0.2% | / | /
O=C(O)CCc1nnc(SCC(=O)Nc2ccc(Cl)c(C(F)(F)F)c2)[nH]c1=O | 0.4% | 2.9% | -3.2% | -9.8% | 1.3% | 12.8% | / | / | GALK confirm=?;GALK redox cs=2.1%;HEK293 tox=-8.3%
CC1=C(C#N)c2nc(N)c(C#N)c(C)c2/C1=C\c1ccc(OCC(=O)O)c(Cl)c1 | ? | -11.5% | ? | 79.4µM* | 7.94µM* | -16.9% | 47.4* | 19* | Pol kappa inh-2=18.9*
CCC(=O)Nc1ccc2nc3c(=O)[nH]c(=S)[nH]c3nc2c1 | ? | -38.2% | / | 44.7µM* | 17.8µM* | 39.8µM* | 26.7* | 30.1* | Pol kappa inh-2=16.8*
CN(C)c1cc(Cl)c2nonc2c1N | 10µM* | ? | 31.6µM* | -22.5% | 79.4µM* | -26.1% | 75.2* | 75.7* | GALK confirm=21.1µM*;GALK redox cs=11.9µM*;HEK293 tox=19.4%
COc1cc(/C=C/C=C2/CC/C(=C/C=C/c3ccc(O)c(OC)c3)C2=O)ccc1O | 3.55µM* | / | / | 14.1µM* | 5.01µM* | / | 21.2* | 15.1*
COc1ccc(/C=C2\C(=N)N3N=C(CC(=O)N4CCOCC4)SC3=NC2=O)cc1 | ? | 67.3% | / | 0.3% | -6.9% | 2.9% | / | /
COC(=O)c1ccc2c(=O)n(CCN3CCOCC3)c(SCC(=O)Nc3ccc(C)cc3)nc2c1 | -20.2% | -17.8% | / | 17.1% | -17.9% | -4.5% | / | /
COc1ccc(C)cc1NC(=O)N(Cc1ccc(C)o1)C1CCN(C(C)=O)CC1 | -6.7% | / | / | -4.2% | -12.1% | 0.5% | / | /
COc1cccc(/C=N/n2c(C3CCCCC3)n[nH]c2=S)c1 | -8.0% | -3.8% | / | -12.5% | -5.9% | 18.5% | / | /
